# Where “and” joins values, the source holds several entries; their conditions need not be identical. Equal values may be shown once. Records with an inconclusive call do not appear. A structure can be active in one record and inactive in another. Calls of active or inactive are those of the source. Unless noted, calls come from the whole dose curve.
# Tests used:
# [1] = AP1 Signaling Pathway (AID 357; active = well fitted curve in either direction with a large enough effect, not every such curve was filed as active;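 note: ME-180 reporter cells stimulated with EGF at its EC50 level; % is set by controls: 0 for no effect and ±100 for the full control effect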); settings: ME-180 AP-1-bla reporter, EGF-induced, beta-lactamase ratio, 5 h; series mostly up to 17.2 µM
# In short: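 In this screen, ME-180 cells in Opti-MEM with 0.5% dialyzed FBS received EC50 EGF and compound titrations for 5 h. AP-1 reporter beta-lactamase was detected via CCF4 ratio, giving AC50 for positive and negative modulators.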
# [2] = target: Cytochrome P450 1A2 (Homo sapiens) (UniProt P05177); experiment: p450-cyp1a2 (AID 410); settings: recombinant CYP1A2, luciferin-ME demethylation, luminescence; series mostly up to 57 µM; note: potency is the fitted concentration of half-maximal effect;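 for activity change, negative = inhibition: -100% = full effect of reference inhibitor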
# Cytochrome P450 1A2 (Homo sapiens), sequence (P05177 whole entry, looked up): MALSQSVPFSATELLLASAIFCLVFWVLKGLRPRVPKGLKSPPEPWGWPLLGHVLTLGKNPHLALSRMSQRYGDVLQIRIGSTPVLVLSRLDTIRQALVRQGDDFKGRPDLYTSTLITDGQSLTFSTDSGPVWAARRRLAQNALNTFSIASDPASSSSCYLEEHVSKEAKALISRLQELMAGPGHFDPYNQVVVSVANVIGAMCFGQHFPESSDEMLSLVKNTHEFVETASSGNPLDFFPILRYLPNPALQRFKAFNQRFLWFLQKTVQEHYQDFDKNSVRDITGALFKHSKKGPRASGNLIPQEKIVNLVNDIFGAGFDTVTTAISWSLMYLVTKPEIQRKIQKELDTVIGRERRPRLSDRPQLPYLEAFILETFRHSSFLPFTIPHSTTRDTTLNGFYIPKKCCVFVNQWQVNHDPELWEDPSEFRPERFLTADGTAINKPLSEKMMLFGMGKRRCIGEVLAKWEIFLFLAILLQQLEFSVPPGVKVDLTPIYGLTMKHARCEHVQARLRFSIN
# In short: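 20nM CYP1A2, 100uM Luciferin-ME (=Km), 100mM KPO4; cpd 10 min RT; +NADPH regen, 60 min RT; stop/detect 20 min; luminescence. Normalized to furafylline 57 uM = full inhibition.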
# [3] = NFAT Signaling Pathway (AID 444; active = well fitted curve in either direction with a large enough effect, not every such curve was filed as active;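 note: carbachol stimulus at about its EC50 of 1 µM final; % is set by controls: 0 for no effect and ±100 for the full control effect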); settings: Jurkat NFAT-bla M1, carbachol, beta-lactamase ratio, 5 h
# In short: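 Read-out: CCF4 FRET ratio (460 nm/530 nm) after 1 h RT dye loading, used for %activity and AC50 from titration series. Cells: Jurkat NFAT-β-lactamase/M1 line, treated with compound plus 1 uM carbachol for 5 h, 37 °C.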
# [4] = Cell Viability - BJ (AID 421); settings: BJ fibroblast viability, qHTS;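 note: potency is the fitted concentration of half-maximal effect; cells exposed to compound for 40 hours at 37 °C before readout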
# In short: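 Cytotoxicity as drop in intracellular ATP (CellTiter-Glo, 20 min RT) after 40 hr compound exposure of BJ fibroblasts at 37 °C. Titrations scaled between DMSO and 100 uM tamoxifen, Hill-fitted for AC50.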
# [5] = Cell Viability - HepG2 (AID 433); settings: qHTS;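 note: potency is the fitted concentration of half-maximal effect; cells exposed to compound for 40 hours; potency for ATP loss meaning cytotoxicity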
# In short: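 Cytotoxicity read as ATP loss (CellTiter-Glo luminescence) after 40 hr compound exposure of HepG2, 1500 cells/well, 37 °C. AC50 by Hill equation; 0% set by DMSO, 100% inhibition by 100 uM tamoxifen.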
# [6] = Cell Viability - MRC5 (AID 434); settings: MRC5 lung fibroblast viability, qHTS;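 note: potency is the fitted concentration of half-maximal effect; cells exposed to compound for 40 hours at 37 °C; potency reflects cytotoxicity seen as loss of intracellular ATP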
# In short: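 AC50 values come from Hill-equation fits of intracellular ATP loss, measured by CellTiter-Glo luminescence. Normal lung fibroblasts (MRC5) had 40 hr compound treatment at 37 C, normalized between DMSO and 100 uM tamoxifen.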
# [7] = Cell Viability - Jurkat (AID 426;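 active = dose-dependent loss of cell ATP signal giving a full or clear fitted curve, ranked by lower potency value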;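 note: potency is the fitted concentration of half-maximal effect; cells exposed to compound for 40 hours at 37 °C before ATP read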); settings: qHTS
# In short: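 Luminescent ATP read-out (CellTiter-Glo, 20 min at room temperature) after 40 hr compound exposure at 37 °C of Jurkat E6-1 cells, 5000/well. Decreased ATP taken as cytotoxicity; AC50 from standard Hill equation.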
# [8] = Cell Viability - Hek293 (AID 427;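 active = compounds whose dose-response curve shows a full or clear partial loss of cell viability, called from curve shape rather than a numeric limit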;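 note: potency is the fitted concentration of half-maximal effect; cells exposed to compound for 40 hours at 37 °C before reading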); settings: qHTS
# In short: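 Luminescent ATP content (CellTiter-Glo, 20 min at room temperature) was measured after a 40 hr, 37 °C compound exposure of HEK293 cells. AC50 values came from Hill-equation fits of qHTS concentration-response data normalized to DMSO and 100 uM tamoxifen.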
# [9] = Cell Viability - SK-N-SH (AID 435); settings: SK-N-SH neuroblastoma cell viability qHTS; note: potency is the fitted concentration of half-maximal effect
# In short: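 qHTS cytotoxicity: CellTiter-Glo ATP luminescence after 40 h compound exposure of human neuroblastoma SK-N-SH cells at 37 °C. AC50 derived by Hill-equation fitting, with DMSO as basal and 100 uM tamoxifen as full inhibition.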
# [10] = Stat Signaling Pathway (AID 446; active = well fitted curve in either direction with a large enough effect, not every such curve was filed as active;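 note: ME-180 cervical cancer cells given 40 pM IL-6 alongside compound; SIE-controlled beta-lactamase reporter measured as 460/530 nm FRET emission ratio; % is set by controls: 0 for no effect and ±100 for the full control effect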); settings: ME-180 (cervical carcinoma) SIE beta-lactamase reporter, IL-6 stimulated, 5 h; series mostly up to 17.2 µM
# In short: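 FRET read-out (405 nm excitation, 460/530 nm emission) of a beta-lactamase reporter under a STAT-inducible element in ME-180 cervical carcinoma cells. Cells with compound receive 40 pM IL-6 for 5 h. Values are normalised to AC90 stimulation and AC90 JAK-inhibitor controls.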
structure (smiles),measurement,setting,value
CCCCC/C=C\C/C=C\C/C=C\C/C=C\CCCC(=O)NCC(=O)O,outcome,[1],inactive
same,Potency,[2],inactive
same,"activity change, negative = inhibition",[3]; at 38 µM (top of the series),-2.7% (inactive)
Cc1ncsc1CCCl,Potency,[2],31.6 µM (active)
Clc1ccc(C(c2ccc(Cl)cc2)C(Cl)(Cl)Cl)cc1,Potency,[4],> 92 µM (inactive)
same,Potency,[5],> 92 µM (inactive)
same,Potency,[6],> 92 µM (inactive)
O=C(CCCN1CCC2(CC1)C(=O)NCN2c1ccccc1)c1ccc(F)cc1,outcome,[1],inactive
same,Potency,[2],inactive and 25.1 µM (active)
same,"activity change, negative = inhibition",[3]; at 17.2 µM (top of the series),-4.55% (inactive)
same,"activity change, negative = inhibition",[3]; at 38 µM (top of the series),10.5% (inactive)
Oc1ccc(Cl)cc1,Potency,[4],> 92 µM (inactive)
same,Potency,[7],> 92 µM (inactive)
same,Potency,[8],> 92 µM (inactive)
same,Potency,[5],> 92 µM (inactive)
same,Potency,[6],> 92 µM (inactive)
same,Potency,[9],> 92 µM (inactive)
COc1c2c(cc3c1OCO3)CCN(C)C2,outcome,[1],inactive
same,Potency,[2],2 µM (active)
same,"activity change, negative = inhibition",[3]; at 17.2 µM (top of the series),-27% (inactive)
same,outcome,[10],inactive
CC(NC(C)(C)C)C(=O)c1cccc(Cl)c1 (configuration not stated),outcome,[1],inactive
same,"activity change, negative = inhibition",[3]; at 17.2 µM (top of the series),-27.5% (inactive)
same,outcome,[10],inactive
C[N+]1(C)[C@@H]2CC(OC(=O)[C@H](CO)c3ccccc3)C[C@H]1[C@@H]1O[C@@H]12 (some centres not stated),outcome,[1],inactive
same,"activity change, negative = inhibition",[3]; at 17.2 µM (top of the series),-68.4% (active)
same,outcome,[10],inactive
O=c1oc2ccccc2c(O)c1Cc1c(O)c2ccccc2oc1=O,Potency,[2],12.6 µM (active)
same,"activity change, negative = inhibition",[3]; at 17.2 µM (top of the series),-5.31% (inactive)
COC(=O)C(c1ccccc1)C1CCCCN1 (configuration not stated),Potency,[4],> 92 µM (inactive)
same,Potency,[7],> 92 µM (inactive)
same,Potency,[8],> 92 µM (inactive)
same,Potency,[5],> 92 µM (inactive)
same,Potency,[6],> 92 µM (inactive)
same,Potency,[9],> 92 µM (inactive)
CC(C)NC(C)C,Potency,[4],> 92 µM (inactive)
same,Potency,[7],> 92 µM (inactive)
same,Potency,[8],> 92 µM (inactive)
same,Potency,[5],> 92 µM (inactive)
same,Potency,[6],> 92 µM (inactive)
same,Potency,[9],> 92 µM (inactive)
C[C@]12CCC(=O)C=C1CC[C@@H]1[C@@H]2CC[C@@]2(C)[C@H]1CC[C@]2(C)O,Potency,[4],> 92 µM (inactive)
same,Potency,[5],> 92 µM (inactive)
same,Potency,[6],> 92 µM (inactive)
C[C@]1(O)CC[C@H]2[C@@H]3CCC4=CC(=O)CC[C@]4(C)[C@@]3(F)[C@@H](O)C[C@@]21C,Potency,[4],> 92 µM (inactive)
same,Potency,[7],> 92 µM (inactive)
same,Potency,[8],> 92 µM (inactive)
same,Potency,[5],> 92 µM (inactive)
same,Potency,[6],> 92 µM (inactive)
same,Potency,[9],> 92 µM (inactive)
O=P1(N(CCCl)CCCl)NCCCO1 (configuration not stated),outcome,[1],inactive
same,Potency,[2],inactive
same,Potency,[4],> 92 µM (inactive)
same,Potency,[7],> 92 µM (inactive)
same,Potency,[8],> 92 µM (inactive)
same,Potency,[5],> 92 µM (inactive)
same,Potency,[6],> 92 µM (inactive)
same,Potency,[9],> 92 µM (inactive)
same,"activity change, negative = inhibition",[3]; at 38 µM (top of the series),4.3% (inactive)
O=C(O)CCCc1ccc(N(CCCl)CCCl)cc1,outcome,[1],inactive
same,Potency,[2],inactive
same,Potency,[7],22.8 µM (active)
same,Potency,[8],18.6 µM (active)
same,Potency,[5],> 92 µM (inactive)
same,"activity change, negative = inhibition",[3]; at 17.2 µM (top of the series),-26.3% (inactive)
same,"activity change, negative = inhibition",[3]; at 38 µM (top of the series),-2.19% (inactive)
same,outcome,[10],inactive
COP(=S)(OC)Oc1ccc(SC)c(C)c1,Potency,[4],> 92 µM (inactive)
same,Potency,[7],> 92 µM (inactive)
same,Potency,[8],> 92 µM (inactive)
same,Potency,[5],> 92 µM (inactive)
same,Potency,[6],> 92 µM (inactive)
same,Potency,[9],> 92 µM (inactive)
NCCc1ccc(O)cc1,outcome,[1],inactive
same,Potency,[2],inactive
same,Potency,[4],> 92 µM (inactive)
same,Potency,[7],> 92 µM (inactive)
same,Potency,[8],> 92 µM (inactive)
same,Potency,[5],> 92 µM (inactive)
same,Potency,[6],> 92 µM (inactive)
same,Potency,[9],> 92 µM (inactive)
same,"activity change, negative = inhibition",[3]; at 38 µM (top of the series),5.43% (inactive)

# Source: PubChem BioAssay (NCATS)
